In PubChem BioAssay (EPA / NIEHS):
Activity calls are given as the source filed them. The calls were made as follows: active = hit-call score of the fitted dose curve at least 0.9, where 1 is the maximum; inactive = score below 0.9.

The compounds below were run on flavin-containing dimethylaniline monooxygenases 3 (FMO3), FMO3 (gene 2328) (assay: LTEA_HepaRG_FMO3: Life Technologies and Expression Analysis (LTEA) Assay for flavin-containing dimethylaniline monooxygenases 3 (FMO3) using HepaRG (AID 2283453;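 as to AC50: FMO3 transcript by TaqMan qRT-PCR normalized to ACTB GAPDH and POLR2A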)). Conditions: mRNA level, 48 h; actives raise or lower the signal.
Method: LTEA_HepaRG is a cell based, multiplexed-readout assay that uses HepaRG, a human liver cell line, with measurements taken at 48 hours after chemical dosing on a 96-well plate.LTEA_HepaRG_FMO3 is one of 102 assay component(s) measured in the LTEA HepaRG cell culture assay. It is a marker of NR mediated metabolism.Data from the assay component LTEA_HepaRG_FMO3 was analyzed into 1 endpoint. This assay endpoint, LTEA_HepaRG_FMO3, was analyzed with bidirectional fitting relative to DMSO as the negative control and baseline of activity. Using a type of inducible reporter, measures of mRNA induction for gain or loss-of-signal activity can be used to understand regulation of transcription factor activity. To generalize the intended target to other relatable targets, this assay endpoint is annotated to the oxidoreductase intended target family, where the subfamily is […].
A total of 1060 chemcials from the ToxCast library were tested in eight-point concentration-response experiments. Cell culture and cytotoxicity assays were conducted at Thermo Fisher Scientific's Custom Services facility (Madison, WI). A single lot of human HepaRG cells (Thermo Fisher Scientific, Frederick, MD) was used for the cell culture experiments. 96-well format collagen type I coated plates of human HepaRG cells were prepared using established methods. Briefly, cryopreserved HepaRG cells were thawed, plated at a density of approximately 100,000 cells/well in HepaRG Thaw, Plate, and General Purpose media (HPRG770, Thermo Fisher Scientific), and incubated for 48 hours. 0.5% DMSO was selected as vehicle control to balance the requisite need of DMSO in HepaRG cultures to maintain differentiation (for example, baseline metabolism, proportions of hepatocytes vs. cholangiocytes), while enabling further hepatic receptor pathway activation (for example, PXR and CAR) in response to chemical exposure. 48 hours after plating, the culture medium was replaced with HepaRG Serum-Free Incudtion Media. Cells were exposed to each test chemical in duplicate and maintained in CO2 incubators for another 48 hours. Chemical plates were thawed to room temperature and 200x concentrations of treatment groups were prepared. 8-point conentration-reponse curves were made with the highest exposure at 100 uM, followed by half-log dilutions, all in 0.5% DMSO. Each test plate contained variouse controls, induction positive controls (1mM phenobarbital), cytotoxicity positive controls ([…] aflatoxin B1), vehicle controls (0.5% DMSO), and total lysis controls (0.5% DMSO). Cell morphology images were taken using an Essen IncuCyte FLR automated microscope, with six 96-well plates imaged in about 24 minutes. Images were captured and exported and JPEG files. Spent culture media was transfered to black-well plates for the LDH assay, and remaining media was sorted at -80 C for later use. Cells were treated with RLT buffer and frozen until shipped for gene expression analysis. Total RNA was isolated from the cell suspension in 75 uL of Buffer RLT (Qiagen, Germantown, MD 20874) by Quintiles/Expression Analysis (Durham, NC) using a custom isolation procedure. Total RNA from each plate well was transferred to a preamplification plate. Fluidigm's 96.96 Dynamic ArrayTM (Fluidigm, Amsterdam, the Netherlands) technology was used for gene expression analyses by quantitative reverse transcription polymerase chain reaction (qRT-PCR, performed by Quintiles/Expression Analysis, Durham, NC)89. Standard TaqManTM Assays (Applied Biosystems/ThermoFisher Scientific, Foster City, CA) were used to assess the expression of 93 genes selected based on their selectivity and sensitivity to important hepatic receptors known to be modulated by environmental chemicals; importance in human hepatocyte functionality; and hepatotoxicity. […]

Which AC50 does the source give for Cc1oc(-c2ccccc2)nc1CCOc1cccc2c1ccn2CCC(=O)O here?
Its AC50 is 76.7 µM (active).

With COc1ccc(C)cc1N as the compound, how does the outcome read?
Its outcome is “inactive”.

With Cc1cccc(Nc2cc(Cl)nc(SCC(=O)O)n2)c1C as the compound, how does the outcome read?
Its outcome is “inactive”.

CC(CO)OC(C)CO (stereo not given) (tested in a mixture with another compound) was tested. Which outcome did it give?
Its outcome is “inactive”.

With CCOC(=O)C(C)(C)Oc1ccc(Cl)cc1 as the compound, how does the outcome read?
The outcome was “inactive”.

With CN1CCN(Cc2cc(-c3ccc4[nH]c(=O)oc4c3)co2)[C@@H](c2ccc(F)cc2)C1 as the compound, how does the outcome read?
The outcome was “inactive”.

How did the outcome turn out when O=[N+]([O-])C(CO)(CO)CO was run?
The outcome was “inactive”.

Nc1ccccc1N was tested. Which AC50 did it give?
Its AC50 is 63.7 µM (active).

Cc1ccc(C(C)C)c(O)c1 was tested. Which outcome did it give?
Its outcome is “inactive”.

CCOC(=O)CCC(=O)OCC was tested. Which outcome did it give?
The outcome was “inactive”.

For C[C@]12C=CC(=O)C=C1CC[C@@H]1[C@@H]2C(=O)C[C@@]2(C)[C@H]1CC[C@]2(O)C(=O)CO, which outcome is on record?
The outcome was “inactive”.

With O=c1[nH]cc(F)c(=O)[nH]1 as the compound, how does the AC50 read?
Its AC50 is 36.3 µM (active).

With CCCCCCCCCCC as the compound, how does the outcome read?
The outcome was “inactive”.

How did the outcome turn out when CCCCCCOCCO was run?
Its outcome is “inactive”.

Which outcome does the source give for C=CCOC(=O)c1ccccc1C(=O)OCC=C here?
Its outcome is “inactive”.

C1CCC(SSC2CCCCC2)CC1 was tested. Which outcome did it give?
The outcome was “inactive”.

How did the outcome turn out when CCCCc1ccc2c(n1)[C@@H](c1ccc(OC)cc1C[C@H](C)C(=O)O)[C@H](C(=O)O)[C@H]2c1ccc2c(c1)OCO2 was run?
The outcome was “inactive”.

For Clc1cc(Cl)c(Cl)cc1Cl, which outcome is on record?
The outcome was “inactive”.

For COc1ccc2c(c1)c(CC(=O)O)c(C)n2C(=O)c1ccc(Cl)cc1, which outcome is on record?
The outcome was “inactive”.

CCCCC(CC)COC(=O)CC(C(=O)OCC(CC)CCCC)S(=O)(=O)O (stereo not given) was tested. Which AC50 did it give?
Its AC50 is 77.4 µM (active).

CCOc1ccc2c(c1)C(C)=CC(C)(C)N2 was tested. Which outcome did it give?
Its outcome is “inactive”.

With COC(=O)c1ccc(O)cc1 as the compound, how does the outcome read?
The outcome was “inactive”.

How did the outcome turn out when CC(=O)Oc1ccccc1C(=O)O was run?
Its outcome is “inactive”.

Which outcome does the source give for COCCOCCOC here?
The outcome was “inactive”.

For CC(C)(C)c1cc(O)c(C(C)(C)C)cc1O, which AC50 is on record?
The AC50 was 78.1 µM (active).

CCCCCCCCCCO was tested. Which outcome did it give?
Its outcome is “inactive”.

With OC[C@@H](O)[C@@H](O)[C@H](O)[C@H](O)CO as the compound, how does the outcome read?
The outcome was “inactive”.

With O=C(N[C@@H](Cc1ccccc1)[C@@H](O)C(=O)N1C[C@@H](O)[C@@H](O)C1)c1cc2cc(Cl)ccc2[nH]1 as the compound, how does the outcome read?
Its outcome is “inactive”.

Oc1ccc2ccccc2c1N=Nc1ccccc1 was tested. Which AC50 did it give?
Its AC50 is 10.4 µM (active).

For CCCCCCCCCCCC(=O)OC, which outcome is on record?
The outcome was “inactive”.

With COc1ccc(S(=O)(=O)N2C(=O)[C@@](c3ccccc3OC)(N3C[C@H](O)C[C@H]3C(=O)N(C)C)c3cc(Cl)ccc32)c(OC)c1 as the compound, how does the AC50 read?
Its AC50 is 43.3 µM (active).

How did the outcome turn out when COCCOC[C@H](CC1(C(=O)NC2CCC(C(=O)O)CC2)CCCC1)C(=O)Oc1ccc2c(c1)CCC2 (stereo not given in full) was run?
The outcome was “inactive”.

For Cc1c(C(=O)O)c(O)cc2c1C(=O)c1c(O)c([C@@H]3O[C@H](CO)[C@@H](O)[C@H](O)[C@H]3O)c(O)c(O)c1C2=O, which outcome is on record?
The outcome was “inactive”.

With Cc1ccc2ncccc2c1 as the compound, how does the outcome read?
Its outcome is “inactive”.

FC(F)(F)C(F)(F)C(F)(F)C(F)(F)C(F)(F)C(F)(F)CCI was tested. Which outcome did it give?
The outcome was “inactive”.

O=C(O)Cc1ccccc1Nc1c(Cl)cccc1Cl was tested. Which outcome did it give?
The outcome was “inactive”.

For CC1(C)CC(N=C=O)CC(C)(CN=C=O)C1 (stereo not given), which outcome is on record?
The outcome was “inactive”.

O=c1c(O)c(-c2ccc(O)c(O)c2)oc2cc(O)cc(O)c12 was tested. Which AC50 did it give?
The AC50 was 80 µM (active).

How did the outcome turn out when CC(=O)OC/C=C(\C)CCC=C(C)C was run?
The outcome was “inactive”.

How did the outcome turn out when Cc1ccc(Cl)cc1 was run?
The outcome was “inactive”.
